Screening data from PubChem BioAssay.
HepG2 tox: qHTS for Inhibitors of TGF-b: Cytotox Counterscreen; HepG2 CAGA-GFP viability, ATP luminescence, 18 h; 410,000 compounds, 0.76% hits; Potency, µM (doses to about 46.1 µM), usual class: cytotoxic
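HepG2 CAGA-GFP cells (1000/well, DMEM with 1% FBS) received compound, then TGF-beta at 500 pg/mL final, and were incubated 18 hours at 37 degrees C. Viability was read by CellTiter-Glo luminescence. Media-only wells were set as complete cell-killing and DMSO as no toxicity.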
S2 tox: Viability Counterscreen for Primary qHTS for Inhibitors of ATXN expression | 400,000 compounds, 0.49% hits | Potency, µM (titrated, usually from 56.7 µM), most hits filed as cytotoxic | S2 cells (HEK-293 line with an ATXN2-luciferase reporter) viability, CellTiter-Fluor protease fluorescence, 24 h; also: nearly all actives have a fitted effect of over 40% in size
TGFb SMAD3 inh: qHTS for Inhibitors of TGF-b; HepG2 CAGA-GFP TGF-b/SMAD3 reporter, GFP fluorescence, 18 h; TGF-beta stimulated, 500 pg/mL final; Potency, µM (doses to about 46.1 µM), hits mostly inhibitors; 410,000 compounds, 1.2% hits; AID 588855, 2011; also: nearly all actives have a fitted effect of over 65% in size
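TGF-beta reporter screen: HEPG2 CAGA-GFP, 1% FBS, 500 pg/mL TGF-beta final, 18 h; per-cell GFP summed per well; curves fitted and categorized by class.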
DT40 TDP1 CPT: qHTS for Inhibitors of human tyrosyl-DNA phosphodiesterase 1 (TDP1): qHTS in cells in presence of CPT; 420,000 compounds, 12% hits; AID 686979, 2013; Potency, µM (top dose mostly 46.2 µM), actives largely listed as inhibitors; chicken DT40 Tdp1-/-;hTDP1 cells + 20 nM CPT, ATP luminescence, 48 h; also: nearly all actives have a fitted effect of over 55% in size
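Cell growth measured by CellTiter-Glo luminescence after a minimum 48 h, 37 C compound exposure with 20 nM CPT in Tdp1-knockout DT40 cells stably expressing hTDP1, seeded 400/well; qHTS titration format.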
ATXN2 expr inh: Primary qHTS for Inhibitors of ATXN expression | Potency, µM (series often up to 57 µM), hits mostly inhibitors | HEK-293 ATXN2-luciferase reporter, luminescence, 24 h | 360,000 compounds, 0.72% hits | AID 1745845, 2022; also: nearly all actives have a fitted effect of over 55% in size
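qHTS (up to 57 uM final) was run with 24 h compound exposure of reporter cells at 37 °C. Each well was multiplexed: SteadyGlo luminescence measured ATXN2-luciferase expression after a fluorogenic Gly-Phe-AFC viability readout (25 uM final).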
TDP1 cell noCPT: qHTS for Inhibitors of human tyrosyl-DNA phosphodiesterase 1 (TDP1): qHTS in cells in absence of CPT; DT40 Tdp1-/- hTDP1 cells, no CPT, ATP luminescence, 48 h; Potency, µM (top dose mostly 46.2 µM), usual class: inhibitors; 420,000 compounds, 15% hits; also: nearly all actives have a fitted effect of over 55% in size
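Cells were dispensed at 400 per well, compounds added by pin tool, plates incubated ≥48 hr at 37 °C, then CellTiter-Glo added for 30 min at room temperature before luminescence reading. Line: DT40 Tdp1-/- complemented with hTDP1; camptothecin omitted.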
Hits are given with their value; 0 = inactive; ? = inconclusive; - = no result given. Rows were chosen to be rich in hits. Some 17% of all compounds tested hit in one or more screens of this group. Calls follow the shape of the dose curve; as a rule, active = well fitted curve in the direction sought with a large enough effect; inconclusive = small, poorly fitted or top-dose-only effect, or another doubt; inactive = no such curve, though single readings can be large; an effect the other way counts as inactive or inconclusive.

SMILES	HepG2 tox	S2 tox	TGFb SMAD3 inh	DT40 TDP1 CPT	ATXN2 expr inh	TDP1 cell noCPT
CC(=O)Nc1ccc(Nc2nc(C)c([N+](=O)[O-])c(Nc3ccc(NC(C)=O)cc3)n2)cc1	0	0	0	?	0	6.5µM
CC(=O)Nc1cccc(/C(C)=N/NC(=O)c2cccc(S(=O)(=O)N3CCCC3)c2)c1	0	0	0	0	-	?
COc1ccc2c(c1)CC/C(=C/c1cc(OC)c(OC)c(OC)c1)C2=O	0.14µM	0	0	?	?	15µM
Cn1nnnc1Sc1ncnc2scc(-c3cccc4c3sc3ccccc34)c12	0	?	10µM	-	16µM	-
O=C1C(=O)N(CCCn2ccnc2)C(c2cccnc2)/C1=C(/O)c1ccc(F)cc1 (centres undefined)	0	0	0	0	0	0
O=C(Nc1ccc(OC(F)F)c(Cl)c1)C(c1ccccc1)c1ccccc1	20µM	0	22µM	?	?	18µM
Cc1cccc2cc(CN(Cc3ccccc3)Cc3nnnn3Cc3ccccc3)c(=O)[nH]c12	0	-	0	?	-	12.6µM
Cc1cccc(NC(=O)Cc2coc3ccc4ccccc4c23)n1	0	0	0	10.3µM	0	16.4µM
Cc1nc2cnc(OCc3ccccc3)nc2n(Cc2ccc(F)cc2)c1=O	-	-	-	0	-	0
Cc1ccc2nc(-c3ccc(F)cc3)c(NC(C)(C)CC(C)(C)C)n2c1	0	0	0	16µM	0	8.2µM
COc1ccc(F)cc1C1=CC(=O)C[C@H](c2ccc3c(c2)OCO3)C1	0	0	0	9.2µM	0	13µM
Cn1ccc2cc(S(=O)(=O)N3CCCN(C(=O)Nc4ccc(Br)cc4)CC3)ccc21	0	0	0	-	0	-
Cc1ccccc1NC(=O)C(=O)Nc1ccccc1C	0	0	0	0	0	0
NC(=O)CC(NC(=O)Cc1cccc2ccccc12)c1ccc(N2CCN(c3ccc(F)cc3)CC2)c([N+](=O)[O-])c1 (centres undefined)	0	?	0	?	0	?
COc1ccc(-c2cc3cc(-c4cc(OC)c(OC)c(OC)c4)ccc3o2)cc1	0	0	0	?	0	0
CO[C@H]1[C@H](NC(=O)c2cccs2)c2ccccc2C12CCN(Cc1cccn1-c1cccnc1)CC2	-	?	-	0	-	0
CC(OC(=O)c1cc2sccc2n1C)C(=O)NCCc1ccccc1 (centres undefined)	0	0	0	15µM	0	18µM
Cc1onc(-c2ccccc2Cl)c1C(=O)N/N=C(\N)COc1ccc(Cl)cc1	0	?	?	23µM	?	13µM
C=Cc1ccc(CSc2cc(C)nc3nc(C)nn23)cc1	0	0	0	?	0	?
CSCCC(C)N1CCC(Oc2ccc(C(=O)NCc3ccccn3)cc2)CC1 (centres undefined)	0	0	0	0	-	0
C[C@H](CO)N1C[C@H](C)[C@@H](CN(C)S(=O)(=O)c2ccccc2)Oc2c(NC(=O)Nc3ccc4c(c3)OCO4)cccc2C1=O	0	?	0	16µM	0	?
CCN(CC)c1ccc(-c2nc3cnccn3c2NC2CCCC2)cc1	0	-	0	20.6µM	0	?
Cc1ccc2oc(-c3ccc(Cl)c(NC(=O)c4cc5ccccc5o4)c3)nc2c1	0	0	0	0	0	0
CCn1c(SCC(=O)Nc2cccc(OC)c2)nc2c(c1=O)SCC2	0	0	0	0	0	0
CCOc1ccc(-n2c(-c3ccco3)nc3c(cnn3-c3ccc(C)cc3)c2=O)cc1	0	0	0	?	0	?
SMILES	HepG2 tox	S2 tox	TGFb SMAD3 inh	DT40 TDP1 CPT	ATXN2 expr inh	TDP1 cell noCPT
Cc1ccc2nc(-c3ccc(C)c(NC(=O)COc4ccc(Br)cc4)c3)oc2c1	0	-	0	?	-	0
O=C(N/N=C/c1cccc2ccccc12)c1cccnc1	0	0	?	0	0	0
CC(C)NC(=O)C1(C#N)C=C1c1ccccc1 (centres undefined)	-	?	-	?	?	16µM
CC1CCN(S(=O)(=O)c2ccc3nc(Nc4ccc(C#N)cc4)ccc3c2)CC1	0	?	10µM	?	0	20.6µM
Cc1cc(N2CCOCC2)nc(SCC(=O)c2ccccc2)n1	0	0	0	0	0	0
COc1ccc(CN2C(=O)COc3ccccc32)cc1	0	0	0	0	0	0
Cc1ccccc1NC(=O)Nc1nc(CN)cs1	0	0	0	16.4µM	0	23.1µM
C[C@]12C(=O)N(c3ccccc3)C(=O)N1[C@@H]1c3ccccc3OC[C@@H]1[C@H]2c1ccccc1	0	0	0	14.6µM	0	16.4µM
Cc1scc(C(=O)N/N=C/c2ccc(OC(C)C)cc2)c1C	0	0	0	?	0	?
CC1(C)C2CCC(C2)C1(C)NC(=O)CNCC1CCCCC1 (centres undefined)	0	?	0	0	0	?
Cc1nc2ncccn2c1-c1csc(Nc2ccc(O)cc2)n1	0	0	0	?	0	5.2µM
O=C(O)c1cccc(NC(=S)N/N=C/c2ccccc2OCc2cccc(Br)c2)c1	0	?	?	23µM	0	?
O=C1NCCCc2c1oc1ccc(O)cc21	0	0	0	?	0	?
CCCOc1ccc(F)cc1-c1cc(C(=O)Nc2ccc(OC)cc2OC)[nH]n1	0	0	?	?	0	18µM
CCC(=O)Nc1ccc(S(=O)(=O)Nc2cccc(C)c2)cc1OC	0	0	0	?	0	12µM
CN(C(=O)CC1C(=O)NCCN1Cc1ccccc1F)C1CCOCC1 (centres undefined)	0	0	0	0	0	0
Cc1ccc(-c2cn3cccnc3n2)cc1NC(=O)Cc1ccccc1	0	-	0	0	-	0
